This is one part of a sample in which hits are shown more often than they occur.
Glioma ERSR ind: qHTS for Inducers of the Endoplasmic Reticulum Stress Response (ERSR) in Human Glioma: qHTS. 420,000 tested, 0.02% active. U87-MG GRP78 promoter luciferase reporter, 16 h. AID 602332, 2012. Potency, µM, for inactives: at the top dose activation, usual class: activators; also: series mostly up to about 76 µM; % of control where 0% means no effect; nearly all actives have a fitted effect of over 35% in size
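ERSR induction read as luciferase luminescence (Bright-Glo, 10 min at room temperature) in stably transfected human U87-MG glioma cells exposed to compounds for 16 h, using GRP78 as sensor.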
VDR inh: Inhibitors of the vitamin D receptor (VDR): qHTS. Vitamin D3 receptor (Homo sapiens), P11473. VDR-SRC2-3 peptide fluorescence polarization, 2 h. Potency, µM, inactives show max response, negative = inhibition, usual class: inhibitors. 400,000 tested, 0.93% active. AID 504847, 2011; also: % is scaled to controls: 0 for no effect and ±100 for the full control effect
Target sequence (P11473 whole entry, looked up): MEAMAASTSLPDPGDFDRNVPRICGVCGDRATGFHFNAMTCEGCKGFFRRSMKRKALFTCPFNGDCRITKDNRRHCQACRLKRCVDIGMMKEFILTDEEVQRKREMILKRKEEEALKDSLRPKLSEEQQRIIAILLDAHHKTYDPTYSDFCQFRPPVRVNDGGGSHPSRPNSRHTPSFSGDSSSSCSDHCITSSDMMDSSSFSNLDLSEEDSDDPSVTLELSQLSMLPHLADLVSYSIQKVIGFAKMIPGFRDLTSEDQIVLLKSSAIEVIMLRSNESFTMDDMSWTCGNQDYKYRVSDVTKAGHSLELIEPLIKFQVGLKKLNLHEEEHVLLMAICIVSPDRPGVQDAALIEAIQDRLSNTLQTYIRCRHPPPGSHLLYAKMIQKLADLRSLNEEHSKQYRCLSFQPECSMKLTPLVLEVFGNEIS
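Inhibition of the VDR/SRC2-3 peptide interaction is quantified by fluorescence polarization. Compounds (23 nl, pintool) incubate with the reagents for 2 hours at ambient room temperature.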
ALOX12 inh: Primary qHTS assay for inhibitors of human arachidonate 12S-lipoxygenase (ALOX12): Round 2 | purified 12hLO, xylenol orange hydroperoxide absorbance | Potency, µM (highest dose often 108 µM), inactives show at the highest dose activity change, negative = inhibition, most hits filed as inhibitors | 580,000 tested, 1.1% active | AID 1671190, 2021; also: % is scaled to controls: 0 for no effect and ±100 for the full control effect
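Purified human 12hLO (150 nM final) in 25 mM Hepes, 0.01% Triton X-100, pH 7.0 was preincubated 15 min at room temperature with compound. Then 40 uM arachidonic acid was added, 30 min. Hydroperoxide was read by Fe-XO absorbance ratio 573/405 nm.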
Sfp inh: qHTS Assay for Inhibitors of Bacillus subtilis Sfp phosphopantetheinyl transferase (PPTase); 310,000 tested, 3.5% active; 4'-phosphopantetheinyl transferase ffp (Bacillus subtilis), Q9F4F7; Potency, µM, for the others: largest response in the series, negative = inhibition, hits mostly inhibitors; Biochemical Sfp PPTase activity, qHTS;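 also: the enzyme is Sfp with the accession as filed and its product quenches rhodamine fluorescence; 0% = enzyme reaction without inhibitor and -100% = no enzyme wells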
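With Hepes-Na pH 7.6 buffer containing 10 mM MgCl2, Sfp (15 nM) modified BHQ-2-YbbR (12.5 uM) using rhodamine-CoA (5 uM). Two reads 30 minutes apart at 525/598 nm yielded each well's rate.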
G9a block: qHTS Assay for Inhibitors of Histone Lysine Methyltransferase G9a | Histone-lysine N-methyltransferase EHMT2 (Homo sapiens), Q96KQ7 | G9a H3K9 monomethylation, AlphaScreen, 2 h | Potency, µM (highest dose often 102 µM), for the others: at the top dose activity, negative = inhibition, hits mostly inhibitors | 350,000 tested, 8.8% active; also: % is scaled to controls: 0 for no effect and ±100 for the full control effect; nearly all actives have a fitted effect of over 75% in size
Target sequence (Q96KQ7 913-1193 limits assumed): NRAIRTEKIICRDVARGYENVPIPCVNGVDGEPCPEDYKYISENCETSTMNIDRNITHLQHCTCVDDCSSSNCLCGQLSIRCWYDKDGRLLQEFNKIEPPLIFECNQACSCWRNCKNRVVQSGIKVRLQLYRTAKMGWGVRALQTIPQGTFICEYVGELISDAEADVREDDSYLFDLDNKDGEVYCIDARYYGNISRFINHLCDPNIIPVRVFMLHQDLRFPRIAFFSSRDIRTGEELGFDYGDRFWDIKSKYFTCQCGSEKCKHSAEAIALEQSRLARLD
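Using a bead-based AlphaScreen, monomethylated H3K9 product from 2 h room-temperature reactions (G9a 20 nM, peptide 500 nM, SAM 20 uM) was detected with 0.5 ug/mL rabbit anti-H3K9me1 antibody.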
Numbers without * were called inactive; ? = inconclusive; . = not tested or not shown; [ ] = another dose, or the depositor's remark. Calls follow the shape of the dose curve; as a rule, active = well fitted curve in the direction sought with a large enough effect; inconclusive = small, poorly fitted or top-dose-only effect, or another doubt; inactive = no such curve, though single readings can be large; an effect the other way counts as inactive or inconclusive. Potency is read from the fitted curve at half-maximal effect.

SMILES | Glioma ERSR ind | VDR inh | ALOX12 inh | Sfp inh | G9a block
CC(C)NC(=O)Nc1ccc2c(c1)CC(=O)N([C@@H](C)CO)C[C@H](C)[C@@H](CN(C)C(=O)NC1CCCCC1)O2 | -3% | 89µM* | 9% | . | .
COc1ccc2cc(CN(C)C(=O)c3ccc4c(c3)OCO4)ccc2c1 | . | . | -5% | . | .
CC(=O)c1cccc(NC(=O)C2CC3CCCC(C2)C3=O)c1 (configuration not stated) | . | . | 2% | . | .
Cc1ccc(C(=O)NC(=S)Nc2ccc3[nH]c(=O)[nH]c3c2)cc1 | -4% | 6% | ? | -15% | 50µM*
Cc1sc2nc3c(SC(C)C(=O)O)cc(C(=O)c4ccccc4O)cn3c(=O)c2c1C (configuration not stated) | ? | -9% | ? | 50µM* | 50µM*
COc1cccc(C2C(C(=O)/C=C/c3ccco3)=C(O)C(=O)N2CCN2CCOCC2)c1 (configuration not stated) | -3% | 24% | ? | ? | 50µM*
O=C(CCN1C(=O)C2CC=C(Cl)CC2C1=O)NCc1ccccc1 (configuration not stated) | -1% | 6% | 0% | 4% | 18µM*
Cc1nn(-c2ccccc2)c(N)c1N=Nc1cccc(S(=O)(=O)N2CCOCC2)c1 | -3% | 8% | 0% | 5% | ?
O=C1NC2CCCCC2C(=O)N1OS(=O)(=O)c1ccccc1 (configuration not stated) | 0% | 16µM* | ? | . | .
OC(CN1CCN(c2ccccc2)CC1)Cn1c2ccccc2c2ccccc21 (configuration not stated) | -5% | 5% | 0% | 10% | 32µM*
Cc1c(Cl)cccc1NC(=O)CCN1C(=O)NC(C)(C)C1=O | -1% | 9% | 1% | . | 50µM*
Cc1cccc(N2CCN(Cc3ccoc3)CC2)c1C | 0% | -2% | ? | -10% | 10µM*
COC(CNC(=O)c1ccc(CNS(=O)(=O)c2ccc(C)cc2)cc1)OC | . | . | 7% | . | .
CC(=O)OCC=C(C)C | . | . | 1%[176 µM] | . | .
CC(=O)[C@@H]1[C@@H]2C(=O)N(Cc3ccccc3)C(=O)[C@@H]2C2c3ccccc3C=CN21 (some centres not stated) | -2% | -4% | -7% | -13% | 2.8µM*
Cc1ccc(-c2cc(C(=O)Nc3ccc(C(N)=O)cc3)c3ccccc3n2)o1 | . | . | 7.9µM* | . | .
CCCCn1c(=O)[nH]c(=O)c2c1nc(CSc1nccn1-c1cccc(C)c1)n2C | . | . | -27% | . | .
COc1ccc(C2C=C(c3ccc(Br)s3)Nc3ncnn32)cc1OC (configuration not stated) | . | . | . | 56µM* | 11µM*
CN(C)S(=O)(=O)c1ccc2c(c1)cc(C(=O)NCC1CCCO1)n2C (configuration not stated) | . | . | -10% | . | .
Cc1ccc(C(=O)N/N=C/c2ccc(N3CCOCC3)cc2)c(C)c1 | 1% | -9% | 1% | 7% | 2%
CCc1c(C)sc2nc(NC(CC)CO)n3nc(-c4ccco4)nc3c12 (configuration not stated) | . | . | -17% | . | .
O=C(CCCCCBr)N1CCC(CC2CC(c3ccc(Cl)cc3)=NO2)(C(=O)NCC2CCCCC2)CC1 (configuration not stated) | -1% | -8% | ? | 3% | ?
COc1ccc(CC(=O)Nc2ccccc2NC(=O)Cc2ccc(OC)cc2)cc1 | -5% | 17% | ? | 8% | -23%
CC(=O)C1=C(c2ccccc2)NC(=O)NC1c1ccc(O)c(O)c1 (configuration not stated) | -1% | -7% | ? | 45µM* | .
O=C1NC(=O)/C(=C/c2ccc(-c3cccc([N+](=O)[O-])c3)o2)S1 | 1% | -2% | -53% | 89µM* | .
SMILES | Glioma ERSR ind | VDR inh | ALOX12 inh | Sfp inh | G9a block
N#Cc1c(NC(=O)C2CC(c3ccccc3O)=NO2)sc2c1CCC2 (configuration not stated) | 2% | 7% | ? | 25µM* | 8.9µM*
O=c1c(C=NCCCn2ccnc2)c(-c2ccccc2)[nH]n1-c1nc2ccccc2s1 | -4% | 11% | -3% | 13% | -6%[12.7 µM]
CC(O)CSc1nc2c(c(=O)[nH]c(=O)n2C)n1CC(O)COc1ccccc1 (configuration not stated) | -3% | ? | ? | -41% | 11µM*
Cc1[nH]n(S(=O)(=O)c2ccccc2)c(=O)c1N=Nc1cccc(Cl)c1 | -5% | 4% | ? | 6% | .
CNC(=O)[C@@H]1C[C@H](n2cc(CN(C)C(=O)NCC3CCCCC3)nn2)CN1 | . | . | 56% | . | .
O=C1CN(C(=O)CSc2nnc(Nc3ccccc3)s2)c2ccccc2N1 | 4% | -6% | -27% | -14% | ?
Cc1ccccc1CC1(CO)CCCN(C(=O)c2ccoc2)C1 (configuration not stated) | -5% | . | 2% | . | .
Cc1cc(Oc2ccc(Cl)cc2)nc(-c2ccccn2)n1 | -8% | -7% | 136% | 13% | 18µM*
COc1ccc(OC)c(N=c2ssnc2Cl)c1 | -6% | ? | ? | 8.9µM* | 1.1µM*
COc1cc(-c2noc(C)c2C#CC2(O)CCCCC2)cc(OC)c1OC | ? | -2% | 0% | -5% | .
CC(C)CC(=O)NC(=S)Nc1ccccc1N1CCCC1 | -2% | -24% | ? | 5% | 11µM*
COc1ccc(-c2cc(C(=O)N3CCC3)c3ccccc3n2)cc1 | . | . | 4% | . | .
COC(=O)N/N=C(\C)c1ccc(OC(F)F)cc1 | -2% | -23% | -17% | 7% | -12%
CCCC(=O)N(c1ccc2oc3c(c2c1)CCCC3)S(=O)(=O)c1ccc(CC)cc1 | -3% | 11% | -21% | . | 1%[59 µM]
CN(CC(=O)Nc1ccc(Cl)cc1)C(=O)c1ccc(S(=O)(=O)Nc2ccccc2)cc1 | -1% | 3% | -18% | . | -30%
CCc1ccc(C2CC(c3ccccc3Cl)Nc3nc(N)nn32)cc1 (configuration not stated) | 0% | -17% | 2%[57.4 µM] | -5% | 11µM*
CCN(CC)c1ccc(N)cc1S(=O)(=O)Nc1ccccc1OC | 7% | 40µM* | ? | 11µM* | 2.5µM*
O=C(Nc1cccc(-c2cccc(Cl)c2)c1)C1CCN(Cc2ccccn2)CC1 | -10% | 10% | ? | -28% | 45µM*
O=C(O)CCn1c(=O)cc(C(F)(F)F)c2cn(C3CCCC3)nc21 | . | . | -22% | . | .
N#Cc1cc2c(nc1SCc1ccccc1)CCC2 | -1% | 10% | -1% | 12% | ?
COc1ccc2c(c1)CC/C(=C\c1ccc(OC)c(Cn3cccn3)c1)C2=O | -14% | -6% | -26% | 45µM* | ?
NCCCC[C@@H]1NC(=O)c2cc([N+](=O)[O-])cc(F)c2NCCCC[C@@H](C(N)=O)NC(=O)[C@H](CCC(N)=O)NC1=O | -2% | -4% | 0% | 7% | ?
N#C/C(=C\c1ccccc1OCc1ccc(C(=O)O)cc1)C(=O)Nc1ccc(O)cc1 | 8% | ? | -6% | -13% | 50µM*
